In PubChem BioAssay AID1159580 (chemical genetic matrix, 2015):
Values joined by “and” are separate entries in the source; they are usually repeats but may differ in a detail not shown here. Equal values may be shown once. In all, about 5,500 compounds went through this assay and about 2,000 (36%) were called active. Roughly 18% stayed inconclusive and do not appear here. Cut-off read from the data, not from the text of the source: active = normalized growth mostly below about 0.91 (no sharp cut-off); inconclusive = no clear call, values can overlap the other calls; inactive = mostly above about 0.92. The list shows a part of the results.

Assay: chemical genetic growth profiling, strain panel (AID 1159580);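 note: tested at 20 µM; growth read once vehicle control cultures reached saturation at 30 °C; 1 = growth at the plate median or of vehicle wells; lower values mean less growth of the strain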
Details: growth OD
[1] = S. cerevisiae deletion strains, locus YAL013W, strain DEP1, hits give low values
[2] = S. cerevisiae deletion strains, locus YBR229C, strain ROT2, hits give low values
[3] = S. cerevisiae deletion strains, locus YDL101C, strain DUN1, hits give low values
[4] = S. cerevisiae deletion strains, locus YDR150W, strain NUM1, hits give low values
[5] = S. cerevisiae deletion strains, locus YEL061C, strain CIN8, hits give low values
[6] = S. cerevisiae deletion strains, locus YGR078C, strain PAC10, hits give low values
[7] = S. cerevisiae deletion strains, locus YHR030C, strain SLT2, hits give low values
[8] = S. cerevisiae deletion strains, locus YHR087W, strain rtc3, hits give low values
[9] = S. cerevisiae deletion strains, locus YJL187C, strain SWE1, hits give low values
[10] = S. cerevisiae deletion strains, locus YJR043C, strain POL32, hits give low values
[11] = S. cerevisiae deletion strains, locus YJR075W, strain HOC1, hits give low values
[12] = S. cerevisiae deletion strains, locus YKL190W, strain CNB1, hits give low values
[13] = S. cerevisiae deletion strains, locus YLR039C, strain RIC1, hits give low values
[14] = S. cerevisiae deletion strains, locus YLR058C, strain SHM2 (second series), hits give low values
[15] = S. cerevisiae deletion strains, locus YLR085C, strain ARP6, hits give low values
[16] = S. cerevisiae deletion strains, locus YLR262C, strain YPT6, hits give low values
[17] = S. cerevisiae deletion strains, locus YML094W, strain GIM5, hits give low values
[18] = S. cerevisiae deletion strains, locus YMR219W, strain ESC1, hits give low values
[19] = S. cerevisiae deletion strains, locus YMR263W, strain SAP30, hits give low values
[20] = S. cerevisiae deletion strains, locus YNL153C, strain GIM3, hits give low values
[21] = S. cerevisiae deletion strains, locus YNL298W, strain CLA4 (second series), hits give low values
[22] = S. cerevisiae deletion strains, locus YNL322C, strain KRE1, hits give low values
[23] = S. cerevisiae deletion strains, locus YNR030W, strain Alg12, hits give low values
[24] = S. cerevisiae deletion strains, locus YOL006C, strain TOP1, hits give low values
[25] = S. cerevisiae deletion strains, locus YPL055C, strain LGE1, hits give low values
[26] = S. cerevisiae deletion strains, locus YPL241C, strain CIN2, hits give low values
[27] = S. cerevisiae deletion strains, locus YPR135W, strain CTF4, hits give low values
[28] = S. cerevisiae deletion strains, locus YDL134C, strain PPH21, hits give low values
[29] = S. cerevisiae deletion strains, locus YMR307W, strain GAS1, hits give low values
[30] = S. cerevisiae strains, strain wild type, hits give low values
[31] = S. cerevisiae deletion strains, locus YNL128W, strain TEP1, hits give low values

Measured: normalized growth

O=C1CCCc2c1nc(-c1ccccc1)n2O
inactive: [1] 1 | [2] 1 | [3] 1.03 | [4] 0.966 | [5] 1.05 | [6] 1 | [7] 1.05 | [8] 0.999 | [9] 1.02 | [10] 0.995 | [11] 1.01 | [12] 1 | [13] 1.04 | [14] 1.03 | [15] 0.998 | [16] 1.06 | [17] 1.01 | [18] 1.01 | [19] 0.999 | [20] 1.03 | [21] 0.993 | [22] 1.01 | [23] 1.01 | [24] 0.999 | [25] 0.905 | [26] 1.02 | [27] 1

O=C1CCCc2c1c1ccccc1n2Cc1ccccc1
active: [13] 0.753 | [16] 0.75
inactive: [1] 0.99 | [2] 0.978 | [3] 0.974 | [28] 0.989 | [4] 0.893 | [5] 0.961 | [6] 0.972 | [7] 0.712 | [8] 0.965 | [9] 0.992 | [10] 0.996 | [11] 0.98 | [14] 0.997 | [15] 0.889 | [17] 0.91 | [18] 0.975 | [19] 0.94 | [29] 0.973 | [20] 0.98 | [21] 0.95 | [22] 0.974 | [23] 0.951 | [25] 0.933 | [26] 0.987 | [27] 0.839 | [30] 0.974

CN1CCc2c(c3ccccc3n2Cc2ccccc2)C1
active: S. cerevisiae deletion strains, locus YBR021W, strain FUR4, hits give low values 0.631 | S. cerevisiae deletion strains, locus YGR135W, strain pre9, hits give low values 0.863 | S. cerevisiae deletion strains, locus YGR229C, strain SMI1, hits give low values 0.577 | S. cerevisiae deletion strains, locus YGR252W, strain gcn5, hits give low values 0.646 | [13] 1.4 [resistant] | [16] 1.56 [resistant] | S. cerevisiae deletion strains, locus YLR342W, strain FKS1 (second series), hits give low values 0.64 | S. cerevisiae deletion strains, locus YLR418C, strain cdc73, hits give low values 0.714 | [31] 0.58 | [25] 0.731
inactive: [1] 0.927 | [2] 1 | S. cerevisiae deletion strains, locus YCL029C, strain bik1, hits give low values 1.06 | S. cerevisiae deletion strains, locus YDL035C, strain GPR1, hits give low values 0.913 | S. cerevisiae deletion strains, locus YDL074C, strain BRE1, hits give low values 0.819 | [3] 1.02 | [28] 0.987 | S. cerevisiae deletion strains, locus YDL185W, strain tfp1, hits give low values 1.01 | S. cerevisiae deletion strains, locus YDL192W, strain arf1, hits give low values 1.01 | S. cerevisiae deletion strains, locus YDR101C, strain arx1, hits give low values 1 | [4] 1.01 | S. cerevisiae deletion strains, locus YDR162C, strain NBP2, hits give low values 0.992 | S. cerevisiae deletion strains, locus YDR318W, strain mcm21, hits give low values 0.992 | S. cerevisiae deletion strains, locus YDR388W, hits give low values 0.981 | S. cerevisiae deletion strains, locus YDR502C, strain sam2, hits give low values 0.953 | [5] 1 | S. cerevisiae deletion strains, locus YER110C, hits give low values 1.01 | S. cerevisiae deletion strains, locus YER155C, strain BEM2, hits give low values 1.02 | S. cerevisiae deletion strains, locus YER167W, strain BCK2, hits give low values 0.98 | S. cerevisiae deletion strains, locus YGL078C, strain dbp3, hits give low values 1.01 | S. cerevisiae deletion strains, locus YGL086W, strain mad1, hits give low values 0.963 | S. cerevisiae deletion strains, locus YGL248W, strain PDE1, hits give low values 0.998 | [6] 0.932 | [7] 0.949 and 1.03 | S. cerevisiae deletion strains, locus YHR079C, strain IRE1 (second series), hits give low values 1.01 | S. cerevisiae deletion strains, locus YHR079C, strain IRE1, hits give low values 1.03 | S. cerevisiae deletion strains, locus YHR094C, strain hxt1, hits give low values 1.01 | S. cerevisiae deletion strains, locus YHR129C, strain ARP1, hits give low values 1.01 | S. cerevisiae deletion strains, locus YHR200W, strain rpn10, hits give low values 0.999 | S. cerevisiae deletion strains, locus YIL066C, strain RNR3, hits give low values 0.951 | S. cerevisiae deletion strains, locus YIL073C, strain SPO22, hits give low values 0.956 | S. cerevisiae deletion strains, locus YIL125W, strain kgd1, hits give low values 0.996 | S. cerevisiae deletion strains, locus YIR030C, strain dcg1, hits give low values 1.01 | S. cerevisiae deletion strains, locus YJL095W, strain BCK1, hits give low values 0.847 and 1.02 | S. cerevisiae deletion strains, locus YJL134W, strain LCB3, hits give low values 1 | S. cerevisiae deletion strains, locus YJL168C, strain set2, hits give low values 1.02 | S. cerevisiae deletion strains, locus YJL187C, strain SWE1 (second series), hits give low values 0.96 | [10] 1.06 | S. cerevisiae deletion strains, locus YJR066W, strain TOR1, hits give low values 0.949 | [11] 0.934 | S. cerevisiae deletion strains, locus YKL009W, strain mrt4, hits give low values 0.934 | S. cerevisiae deletion strains, locus YKL068W, hits give low values 0.995 | S. cerevisiae deletion strains, locus YKL085W, strain MDH1 (second series), hits give low values 0.99 | S. cerevisiae deletion strains, locus YKL085W, strain MDH1, hits give low values 0.99 | [12] 0.996 | S. cerevisiae deletion strains, locus YKR001C, strain vps1, hits give low values 1.01 | S. cerevisiae deletion strains, locus YLR058C, strain SHM2, hits give low values 0.998 | S. cerevisiae deletion strains, locus YLR102C, strain apc9, hits give low values 1.01 | S. cerevisiae deletion strains, locus YLR113W, strain HOG1, hits give low values 0.995 | S. cerevisiae deletion strains, locus YLR268W, strain sec22, hits give low values 1.03 | S. cerevisiae deletion strains, locus YLR330W, strain CHS5, hits give low values 1.01 | S. cerevisiae deletion strains, locus YLR371W, strain rom2, hits give low values 1.01 | S. cerevisiae deletion strains, locus YML016C, strain PPZ1, hits give low values 1 | S. cerevisiae deletion strains, locus YML032C, strain rad52, hits give low values 0.995 | S. cerevisiae deletion strains, locus YML124C, strain tub3, hits give low values 1.02 | S. cerevisiae deletion strains, locus YMR078C, strain ctf18, hits give low values 1.01 | S. cerevisiae deletion strains, locus YMR223W, strain ubp8, hits give low values 0.953 | [19] 0.912 | [29] 0.979 | S. cerevisiae deletion strains, locus YNL067W, strain RPL9B, hits give low values 0.959 | [20] 0.945 | S. cerevisiae deletion strains, locus YNL183C, strain NPR1, hits give low values 0.96 | S. cerevisiae deletion strains, locus YNL233W, strain BNI4, hits give low values 0.956 | S. cerevisiae deletion strains, locus YNL250W, strain rad50, hits give low values 1.01 | S. cerevisiae deletion strains, locus YNL271C, strain bni1, hits give low values 1.02 | S. cerevisiae deletion strains, locus YNL298W, strain CLA4, hits give low values 1 | S. cerevisiae deletion strains, locus YNL307C, strain MCK1, hits give low values 0.924 | [22] 1.01 | S. cerevisiae deletion strains, locus YNR052C, strain pop2, hits give low values 0.98 | [24] 0.555 | S. cerevisiae deletion strains, locus YOL012C, strain htz1 1.16 | S. cerevisiae deletion strains, locus YOL147C, strain pex11, hits give low values 1.01 | S. cerevisiae deletion strains, locus YOR061W, strain CKA2, hits give low values 0.977 | S. cerevisiae deletion strains, locus YOR069W, strain VPS5, hits give low values 1 | S. cerevisiae deletion strains, locus YOR136W, strain idh2, hits give low values 0.996 | S. cerevisiae deletion strains, locus YOR144C, strain elg1, hits give low values 1.01 | S. cerevisiae deletion strains, locus YOR184W, strain ser1, hits give low values 0.983 | S. cerevisiae deletion strains, locus YOR231W, strain MKK1, hits give low values 1.03 | S. cerevisiae deletion strains, locus YOR316C, strain cot1, hits give low values 1.01 | [26] 1 | S. cerevisiae deletion strains, locus YPL256C, strain CLN2, hits give low values 1.06 | S. cerevisiae deletion strains, locus YPR119W, strain clb2, hits give low values 1.02 | S. cerevisiae deletion strains, locus YPR141C, strain kar3, hits give low values 0.999 | S. cerevisiae deletion strains, locus YPR163C, strain tif3, hits give low values 0.991 | S. cerevisiae deletion strains, locus YPR167C, strain met16, hits give low values 1 | S. cerevisiae deletion strains, strain wtn01, hits give low values 0.975 | [30] 0.947

CN1CCc2ccccc2Cc2[nH]c3ccccc3c2CC1
inactive: [1] 1.01 | S. cerevisiae deletion strains, locus YAL040C, strain CLN3, hits give low values 1.04 | S. cerevisiae deletion strains, locus YCL061C, strain MRC1 (second series), hits give low values 1.01 | [4] 1.01 | S. cerevisiae deletion strains, locus YDR363W, strain ESC2, hits give low values 0.97 | S. cerevisiae deletion strains, locus YER002W, strain NOP16, hits give low values 0.996 | [6] 0.994 | [31] 1.01 | [20] 1.03 | S. cerevisiae deletion strains, locus YNL175C, strain NOP13, hits give low values 1.01 | S. cerevisiae deletion strains, locus YNL197C, strain WHI3, hits give low values 1.01 | S. cerevisiae deletion strains, locus YNL224C, strain SQS1, hits give low values 0.996 | [22] 1.02 | S. cerevisiae deletion strains, locus YOR083W, strain WHI5 (second series), hits give low values 0.998 | [25] 1.01 | [26] 1.01
